This is part of a sample that, as a whole, favours compounds with a hit. Of some 83,000 tested, about 20% had one in any assay.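 Plates (96-well) were seeded with cells, treated with compound at one concentration, and incubated for 48 hours before percent growth was determined.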 Values without a mark were called inactive. Activity calls are given as the source filed them. How the source made its calls: active means growth percent below 10; inactive means the rest.

Test systems include SR leukemia; RPMI-8226 leukemia; OVCAR-8 ovarian; OVCAR-5 ovarian; OVCAR-4 ovarian; SK-OV-3 ovarian; IGROV1 ovarian; OVCAR-3 ovarian; HS 578T breast; NCI/ADR-RES ovarian; T-47D breast; BT-549 breast; MDA-MB-435 melanoma; SW-620 colon; MCF7 breast; HCT-116 colon; HCC-2998 colon; KM12 colon.
Holding throughout (assay): NCI-60 one-dose screen, 48 h (100 = growth as untreated, 0 = no growth, -100 = all killed)
Common to all, as to conditions: 10 µM unless noted

As for `CC(C)(CO)N(CCO)CCO`, the growth in the assay on SR leukemia was 99.5%; in the assay with RPMI-8226 leukemia, 95%; in the assay with OVCAR-8 ovarian, 110%; with OVCAR-5 ovarian, 93.1%; in the assay on OVCAR-4 ovarian it was 110%; in the assay on SK-OV-3 ovarian, 109%. Further, the growth with IGROV1 ovarian was 113%; with OVCAR-3 ovarian it was 112%; with HS 578T breast it was 113%; in the assay with NCI/ADR-RES ovarian it was 102%; in the assay with T-47D breast, 112%; in the assay on BT-549 breast, 101%. Moreover, the growth was 108% in the assay on MDA-MB-435 melanoma; 111% with SW-620 colon; 100% with MCF7 breast; 106% in the assay with HCT-116 colon; 105% in the assay on HCC-2998 colon; 106% in the assay on KM12 colon.
`Oc1c(Cl)cc(Cl)c2ccc(Cn3cc(-c4cccc(C(F)(F)F)c4)nn3)nc12`: the growth with SR leukemia is -15.6% (active); in the assay with RPMI-8226 leukemia, 8.24% (active); with OVCAR-8 ovarian, 80%; in the assay on OVCAR-5 ovarian, 94.5%; in the assay with OVCAR-4 ovarian, 65.9%; in the assay with SK-OV-3 ovarian, 107%. For the same compound, the growth in the assay on IGROV1 ovarian was 85.2%; in the assay on OVCAR-3 ovarian it was 15%; with HS 578T breast, 74.9%; in the assay on NCI/ADR-RES ovarian, 104%; in the assay with T-47D breast, 58.9%; in the assay with BT-549 breast, 75%. The growth was 73.9% in the assay on MDA-MB-435 melanoma; 28.7% in the assay on SW-620 colon; 42.3% in the assay with MCF7 breast; 14% with HCT-116 colon; 99.5% with HCC-2998 colon; 100% in the assay with KM12 colon.
Regarding `CC(=O)Nc1c(Cl)cc(Cl)c2c1Cc1cc([N+](=O)[O-])ccc1-2`, the growth in the assay with SR leukemia is 47.9%; with RPMI-8226 leukemia, 87.1%; in the assay with OVCAR-8 ovarian, 74.8%; with OVCAR-5 ovarian, 108%; in the assay on OVCAR-4 ovarian, 9.59% (active); in the assay with SK-OV-3 ovarian, 87.3%. For the same compound, the growth with IGROV1 ovarian was 91.2%; in the assay with OVCAR-3 ovarian, 80.5%; in the assay on HS 578T breast, 65.4%; with NCI/ADR-RES ovarian it was 83.5%; in the assay with T-47D breast it was 70.6%; in the assay on BT-549 breast it was 92.7%. In addition, the growth with MDA-MB-435 melanoma was 85.9%; with SW-620 colon, 80.6%; in the assay on MCF7 breast, 76.8%; in the assay on HCT-116 colon it was 45.8%; in the assay with HCC-2998 colon, 94.3%; in the assay on KM12 colon, 86.4%.
On to `COc1ccc(C(C)=O)cc1S(N)(=O)=O`, for which the growth in the assay with SR leukemia is 104%; in the assay on RPMI-8226 leukemia, 98.9%; in the assay on OVCAR-8 ovarian it was 96.6%; in the assay on OVCAR-5 ovarian, 102%; in the assay on OVCAR-4 ovarian, 101%; in the assay with SK-OV-3 ovarian, 115%. Moreover, the growth in the assay on IGROV1 ovarian is 108%; in the assay on OVCAR-3 ovarian it was 108%; with HS 578T breast, 91.6%; in the assay on NCI/ADR-RES ovarian, 98.1%; with T-47D breast, 105%; with BT-549 breast, 95.6%. Besides, the growth in the assay with MDA-MB-435 melanoma was 99.3%; in the assay with SW-620 colon, 103%; in the assay on MCF7 breast, 96.4%; with HCT-116 colon it was 89%; with HCC-2998 colon, 98.3%; in the assay with KM12 colon, 103%.
On to `CCCn1c(=S)sc2c1nc(C)n1c(Nc3ccccc3)nnc21`, for which the growth with SR leukemia was 61.4%; in the assay on RPMI-8226 leukemia it was 45.9%; in the assay on OVCAR-8 ovarian it was 71.3%; with OVCAR-5 ovarian, 107%; in the assay on OVCAR-4 ovarian it was 42.8%; with SK-OV-3 ovarian, 89.2%. The growth with IGROV1 ovarian was 80.3%; with OVCAR-3 ovarian, 61.5%; with HS 578T breast, 97.4%; in the assay with NCI/ADR-RES ovarian, 85.4%; in the assay on T-47D breast, 15.6%; in the assay on BT-549 breast, 76.2%. The growth was 63.7% in the assay with MDA-MB-435 melanoma; 104% in the assay on SW-620 colon; 77% in the assay with MCF7 breast; 59.1% in the assay on HCT-116 colon; 78.3% in the assay with HCC-2998 colon; 96.5% in the assay on KM12 colon.
With `CCN(CC)CCOc1ccc(Nc2ncc3cc(-c4ccc(O)cc4)c(=O)n(C)c3n2)cc1`, the growth with SR leukemia was -20.5% (active); in the assay on RPMI-8226 leukemia, 70.6%; in the assay with OVCAR-8 ovarian, 55.7%; in the assay with OVCAR-5 ovarian, 57.9%; in the assay on OVCAR-4 ovarian, 110%; with SK-OV-3 ovarian it was 53%. Also, the growth with IGROV1 ovarian was 23.2%; with OVCAR-3 ovarian, 71.1%; in the assay with HS 578T breast, 33.5%; in the assay with NCI/ADR-RES ovarian, 84%; in the assay on T-47D breast, 67.4%; with BT-549 breast, 30.1%. The growth is 61.1% in the assay on MDA-MB-435 melanoma; -33.7% (active) with SW-620 colon; 51.5% in the assay with MCF7 breast; 32% in the assay on HCT-116 colon; 86.8% in the assay with HCC-2998 colon; 37.2% in the assay with KM12 colon.
`CCN(CC)CCOc1nc2c3ccc(Cl)cc3nn2c2ccccc12`: the growth is 5.43% (active) in the assay on SR leukemia; -8.15% (active) with RPMI-8226 leukemia; 28.6% in the assay with OVCAR-8 ovarian; 34% in the assay with OVCAR-5 ovarian; 35.4% in the assay on OVCAR-4 ovarian; 56% in the assay with SK-OV-3 ovarian. Also, the growth with IGROV1 ovarian is 10.1%; with OVCAR-3 ovarian, 54.6%; in the assay with HS 578T breast, 55.2%; in the assay on NCI/ADR-RES ovarian, 25.3%; with T-47D breast it was 53.4%; in the assay on BT-549 breast, 70.3%. Further, the growth is 36.3% in the assay with MDA-MB-435 melanoma; 19.7% in the assay with SW-620 colon; 2.07% (active) in the assay with MCF7 breast; 5.87% (active) with HCT-116 colon; 15.4% in the assay on HCC-2998 colon; 43.1% with KM12 colon.
For `O=C1/C(=C/c2cccc([N+](=O)[O-])c2)COc2ccc(O)cc21`, the growth in the assay with SR leukemia is 8.9% (active); in the assay with RPMI-8226 leukemia, -22.9% (active); in the assay on OVCAR-8 ovarian, 31.2%; in the assay with OVCAR-5 ovarian, 54.8%; in the assay on OVCAR-4 ovarian it was 74.4%; with SK-OV-3 ovarian it was 111%. The growth in the assay with IGROV1 ovarian was 33.8%; with OVCAR-3 ovarian, 34.4%; in the assay with HS 578T breast, 33.7%; in the assay with NCI/ADR-RES ovarian it was 42%; with T-47D breast, 46.2%; in the assay on BT-549 breast, 63.3%. Also, the growth with MDA-MB-435 melanoma is 12.4%; with SW-620 colon it was -47.3% (active); in the assay on MCF7 breast, -26.2% (active); in the assay with HCT-116 colon it was -44.6% (active); in the assay on HCC-2998 colon, 58.7%; in the assay with KM12 colon it was 15.5%.
Turning to `COc1cc2cc(Oc3ccc(NC(=O)Nc4ccccc4)cc3)c(C)nc2cc1OCCN1CCCCC1`, the growth in the assay with SR leukemia was -25.9% (active); in the assay with RPMI-8226 leukemia it was 44.3%; in the assay with OVCAR-8 ovarian it was 46.5%; in the assay with OVCAR-5 ovarian, 119%; in the assay with OVCAR-4 ovarian it was 83.1%; with SK-OV-3 ovarian, 110%. For the same compound, the growth with IGROV1 ovarian is 92.3%; in the assay with OVCAR-3 ovarian it was 101%; in the assay on HS 578T breast, 70.4%; in the assay on NCI/ADR-RES ovarian it was 90.5%; in the assay with T-47D breast it was 88%; with BT-549 breast, 86.8%. Further, the growth in the assay with MDA-MB-435 melanoma was 61.8%; with SW-620 colon, 70.3%; with MCF7 breast, 31.9%; in the assay with HCT-116 colon, 11.1%; in the assay with HCC-2998 colon it was 73%; in the assay on KM12 colon, 42.4%.

The record behind these values is PubChem BioAssay (NCI).
